# Data as given in PubChem BioAssay AID588651 (The Scripps Research Institute Molecular Screening Center, 2011).
# Activity calls are given as the source filed them. Rule as the data show it: active = inhibition above about 65%; inactive = the rest.
# Test system: Fam108b
# Test: Fam108b inhibitors and proteome off-target selectivity – biochemical, gel-based ABPP, recombinant soluble Fam108b, HTS hits, complex proteome, late-stage follow-up (AID 588651);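 also: Fam108b spiked into mouse brain membrane proteome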
# Settings: FP-rhodamine labeling in proteome, at 20 µM, stronger effect = higher value
row,Compound,inhibition
1,CCc1ccc(S(=O)(=O)N=C2C=C(Sc3ncn[nH]3)C(=O)c3ccccc32)cc1,60% (inactive)
2,Oc1nc(Nc2cccc(Cl)c2)sc1/C=C1\C=Nc2ccccc21,80% (active)
3,O=C(Nc1cccc(-c2csc(Nc3ccc(Cl)cc3)n2)c1)c1cc([N+](=O)[O-])cc(C(F)(F)F)c1,65% (active)
4,O=C(NN=Cc1ccc(O)cc1)c1cccc(NN=Cc2ccc(O)cc2)c1,60% (inactive)
5,Cc1cccc(N=Cc2nc(-c3ccccc3Br)oc2O)n1,10% (inactive)
6,O=C1c2ccccc2-c2onc3ccc(NCCCn4ccnc4)c1c23,0% (inactive)
7,O=C(O)CCCNc1cc(N2CCN(C(=O)c3ccco3)CC2)c2noc3c2c1C(=O)c1ccccc1-3,40% (inactive)
8,COc1cccc(C=NNc2nc(Nc3ccc([N+](=O)[O-])cc3)nc(N3CCCC3)n2)c1O,65% (active)
9,N=c1oc2cc(O)ccc2cc1C(=O)Nc1ccc(Br)cc1,0% (inactive)
10,COc1ccc(-c2csc3nc(-c4ccccc4OC)oc(=O)c23)cc1,80% (active)
11,O=C(O)C1Nc2ccc(Br)cc2C2C=CCC12 (stereo not given),0% (inactive)
12,O=[N+]([O-])c1ccc(NN=Cc2c[nH]c3ccccc23)c(S(=O)(=O)Nc2ccc(Cl)cc2)c1,0% (inactive)
13,Oc1ccccc1-c1nc2c3ccccc3c3ccccc3c2[nH]1,0% (inactive)
14,Cc1ccc(-c2csc3nc(C(C)C)oc(=O)c23)c(C)c1,90% (active)
15,CC1CCN(S(=O)(=O)c2ccc(C(=O)Nc3ccccc3-c3nc4ccccc4[nH]3)cc2)CC1,0% (inactive)
